Results filed as inconclusive are left out. Active and inactive are the calls of the source. Unless noted, the call rests on the fitted dose curve; in most records, active means well fitted curve in the direction sought with a large enough effect; inconclusive means small, poorly fitted or top-dose-only effect, or another doubt; inactive means no such curve, though single readings can be large; an effect the other way counts as inactive or inconclusive.
Experiments:
[1] = qHTS profiling of the MIPE4 collection as inhibitors of Plasmodium falciparum (DD2) proliferation (AID 743345; call rule not given here); settings: P. falciparum Dd2 in erythrocytes, SYBR Green DNA, 72 h; at 28.5 µM (top of the series) unless noted
Procedure, shortened: (§1)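 Parasite DNA was quantified by SYBR Green I fluorescence (ex 485, em 535 nm) after overnight lysis in saponin/Triton buffer at room temperature. Cultures at 0.3% parasitemia and 2.5% hematocrit were first exposed to compound for 72 h at 37 C; signals were normalised to artemisinin (0.29 uM) and vehicle wells.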

[2] = qHTS profiling of the MIPE4 collection as inhibitors of Plasmodium falciparum (DD2) proliferation (Rep 2) (AID 743346; call rule not given here); settings: P. falciparum Dd2 in erythrocytes, SYBR Green DNA, 72 h; at 28.5 µM (top of the series) unless noted
Procedure, shortened: as §1

[3] = qHTS profiling of the MIPE4 collection as inhibitors of Plasmodium falciparum (HB3) proliferation (AID 743347; call rule not given here;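 further: plate controls were DMSO vehicle wells for no effect and artemisinin wells for full effect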); settings: P. falciparum HB3 in erythrocytes, SYBR Green DNA, 72 h; at 28.5 µM (top of the series) unless noted
Procedure, shortened: as §1

[4] = High-throughput drug toxicity screening in the BPDCN cell line Gen2.2 (AID 1224824; call rule not given here;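 further: cells exposed to compounds for 48 h before reading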); settings: Gen2.2 BPDCN cells; at 45.8 µM (top of the series) unless noted
Procedure, shortened: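 CellTiter-Glo luminescence read after 48 h compound exposure at 37 C defines viability; percent activity set with DMSO as 100% and bortezomib (9.2 uM final) as 0%. 500 exponentially growing cells per well, RPMI plus 10% FBS.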

[5] = qHTS assay for measurement of the activity of small molecule inhibitors on Zika virus induced Caspase-3 activity in human iPSC derived neural progenitor cells (hNPCs) (AID 1224857); further: % of control where 0% means no effect; nearly all actives have a fitted effect of over 65% in size
Procedure, shortened: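 Zika virus (2 FFU/cell) infection of human iPSC-derived NPCs, 6 h, following 1 h compound preincubation. Read-out: Caspase-Glo 3/7 luminescence.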

[6] = qHTS assay for measurement of the activity of small molecule inhibitors on Zika virus induced Caspase-3 activity in human astrocytoma cells (AID 1224859);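 further: plate controls were ZIKV-infected untreated cells for no effect and uninfected cells for full effect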
Procedure, shortened: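 Caspase activation in ZIKV-infected SNB-19 cells (2 FFU/cell, 6 h) measured by Caspase-Glo 3/7 luminescence after 30 min RT; compound pre-incubated 1 h; normalised to uninfected and infected controls.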

[7] = qHTS Screen of the MIPE 4.0 Collection Against Ewings Sarcoma (RDES) (AID 1259252); further: nearly all actives have a fitted effect of over 35% in size; further: potency means the concentration at half of the fitted maximal effect
Procedure, shortened: (§2)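 Compound titrations go onto adherent log-phase cells 4 h after seeding, incubate 48 h at 37C, then CellTiter-Glo luminescence reports viability relative to DMSO and cell-free controls.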

[8] = qHTS Screen of the MIPE 4.0 Collection Against Ewings Sarcoma (TC71) (AID 1259253); further: nearly all actives have a fitted effect of over 40% in size; further: potency means the concentration at half of the fitted maximal effect
Procedure, shortened: as §2

[9] = qHTS Screen of the MIPE 4.0 Collection Against Ewings Sarcoma (EW8) (AID 1259255); further: nearly all actives have a fitted effect of over 35% in size; further: potency means the concentration at half of the fitted maximal effect;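 on viability: 100% = DMSO-treated cells and 0% = medium-only wells without cells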
Procedure, shortened: as §2

[10] = qHTS profiling of the MIPE4 collection as inhibitors of Plasmodium falciparum (3D7) proliferation (AID 743344; call rule not given here;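 further: scaled between DMSO vehicle wells and 0.29 µM artemisinin as full inhibition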); settings: P. falciparum 3D7 in erythrocytes, SYBR Green DNA fluorescence, 72 h; at 28.5 µM (top of the series) unless noted
Procedure, shortened: as §1

[11] = qHTS Screen of the MIPE 4.0 Collection Against Ewings Sarcoma (TC32) (AID 1259256); further: nearly all actives have a fitted effect of over 45% in size; further: potency means the concentration at half of the fitted maximal effect
Procedure, shortened: as §2

[12] = qHTS assay to identify small molecule inhibitors of chordoma cells - UCH-1 (AID 1259355); further: on the % scale 0 is the no-effect control and ±100 the full control effect; nearly all actives have a fitted effect of over 55% in size
Procedure, shortened: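 A 48hr growth-inhibition format: each drug tested at 15 concentrations together with added auranofin, camptothecin, doxorubicin, rubitecan and topotecan, with cell viability quantified as CellTiter-Glo luminescence.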

[13] = qHTS assay to identify small molecule inhibitors of chordoma cells - UCH-2 (AID 1259356); further: on the % scale 0 is the no-effect control and ±100 the full control effect
[14] = qHTS profiling for inhibitors of Plasmodium falciparum (HB3) proliferation (AID 743324); settings: Plasmodium falciparum HB3 blood-stage proliferation; at 28.7 µM (top of the series) unless noted;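 further: 100% = DMSO vehicle wells and 0% = artemisinin-treated control wells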
Procedure, shortened: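 SYBR Green fluorescence (485 ex/535 em) of lysed cultures, incubated overnight at room temperature in the dark, quantifies parasite DNA. Infected erythrocytes at 0.3% parasitemia and 2.5% hematocrit were exposed 72 h; values normalized to DMSO and 0.29 uM artemisinin controls.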

[15] = Identifying Small Molecule Inhibitors of Pancreatic Cancer Stem Cells (SN12C, Spheroid) (AID 1259360); settings: Potency: SN12C spheroid viability; further: potency means the concentration at half of the fitted maximal effect
Procedure, shortened: (§3)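 Adherent (2D) versus sphere (3D) formats; spheres generated 14 d in SCM beforehand. Compound transferred by pin tool after 4 h, 48 h incubation, CellTiter-Glo endpoint.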

[16] = Identifying Small Molecule Inhibitors of Pancreatic Cancer Stem Cells (A2780, Spheroid) (AID 1259357); settings: Potency: A2780 spheroid viability;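 further: spheroids pre-formed over 14 days in stem cell medium on hydrogel; compound exposure lasted 48 h before the ATP luminescence read; 100% = DMSO treated cells and 0% = wells without cells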
Procedure, shortened: as §3

[17] = Identifying Small Molecule Inhibitors of Pancreatic Cancer Stem Cells (Panc1, Adherent) (AID 1259362); settings: Potency: viability;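 further: compound exposure lasted 48 h before the viability read; plate controls were DMSO-treated cells for no effect and cell-free media wells for full effect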
Procedure, shortened: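 Viability is scored by CellTiter-Glo luminescence 48 h after dosing, expressed as percent activity against vehicle and no-cell references. Spheroid formats rely on cells cultured 14 days in stem cell media beforehand.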

Structure (SMILES)	parasite growth remaining, % of DMSO control (lower = more inhibition) [1]	parasite growth, % of control (lower = inhibition) [2]	growth, % of control [3]	cell viability, % of control (lower = more cytotoxic) [4]	Potency [5]	Potency [6]	Potency [7]	Potency [8]	Potency [9]	parasite growth, % of DMSO control [10]	Potency [11]	outcome [12]	outcome [13]	remaining proliferation (% of control), lower = more inhibition [14]	Potency [15]	Potency [16]	Potency [17]
O=C(c1ccc(C(=O)N2CCC(N3CCCC3)CC2)c(Nc2ccccc2)c1)N1CCC(N2CCCC2)CC1	66.3%	33.2%	82.3%	483%	inactive	inactive	16.6 µM (active)	7.43 µM (active)	6.62 µM (active)	–	–	–	–	–	–	–	–
CCn1c(-c2nonc2N)nc2cncc(CNC3CCNCC3)c21	89.6%	43.8%	7.55%	7.5%	inactive	inactive	11.8 µM (active)	inactive	–	45.1%	14.8 µM (active)	–	–	–	–	–	–
CN1CCN2c3ncccc3Cc3ccccc3C2C1 (stereo unspecified)	93.6%	50.4%	75.6%	260%	inactive	inactive	inactive	inactive	–	–	inactive	inactive	inactive	–	–	–	–
CC(C)=CCCC(C)=CCCC(C)=CCCC(C)=CCCC(C)=CCCC(C)=CCCC(C)=CCCC(C)=CCCC(C)=CCO	17.5%	–	100%	132%	inactive	inactive	inactive	inactive	inactive	95.7%	–	–	–	–	–	–	–
C[C@]12C=CC(=O)C=C1CC[C@@H]1[C@@H]2[C@@H](O)C[C@@]2(C)[C@@H]1CC[C@]2(O)C(=O)CO	100%	86.4%	78%	87.5%	inactive	inactive	inactive	inactive	–	84.7%	inactive	–	–	–	–	–	–
CCC(=O)N1CCN(c2ccc(-n3c(=O)ccc4cnc5ccc(-c6cnc7ccccc7c6)cc5c43)cc2C(F)(F)F)CC1	8.22%	8.45%	4.5%	6.39%	inactive	inactive	–	0.0296 µM (active)	0.0332 µM (active)	5.26%	0.0105 µM (active)	–	–	2.49%	0.0526 µM (active)	–	–
Nc1[nH]nc2nnc(-c3c(-c4ccccc4)nn4ccccc34)cc12	97%	46.8%	26%	5.31%	inactive	–	5.9 µM (active)	8.33 µM (active)	–	25%	–	–	–	–	–	–	–
CC[C@H]1OC(=O)[C@H](C)[C@@H](O[C@H]2C[C@@](C)(OC)[C@@H](O)[C@H](C)O2)[C@H](C)[C@@H](O[C@@H]2O[C@H](C)C[C@H](N(C)C)[C@H]2O)[C@](C)(O)C[C@H](C)C(=NOCOCCOC)[C@H](C)[C@@H](O)[C@]1(C)O	62.4%	47.3%	82.6%	129%	inactive	inactive	inactive	inactive	inactive	53.1%	–	–	–	–	–	–	–
CC(=O)NCCC(=O)N[C@@H](CCC(N)=O)C(=O)N[C@@H](CO)C(=O)N[C@@H](CCC(N)=O)C(=O)N[C@@H](CCC(N)=O)C(=O)N[C@H](C(=O)N[C@@H](Cc1ccccc1)C(=O)N[C@]1(C)CCCCCCC=CCCC[C@@](C)(C(=O)N[C@@H](CCC(N)=O)C(=O)N[C@@H](CC(N)=O)C(N)=O)NC(=O)[C@H](CC(C)C)NC(=O)[C@H](CC(C)C)NC(=O)[C@@H](CCCNC(=N)N)NC(=O)[C@H](Cc2c[nH]c3ccccc23)NC(=O)[C@H](CC(C)C)NC(=O)[C@H](CC(N)=O)NC1=O)[C@H](C)O	41.2%	28.5%	30.1%	27%	inactive	–	18.7 µM (active)	20.9 µM (active)	–	86.3%	–	–	–	66.8%	inactive	inactive	inactive
